# From PubChem BioAssay (NCATS)
# “And” between values parts separate entries of the source, which are not always exact repeats. Equal values may be shown once. Inconclusive results are not listed. Where a call stands in place of a potency, no number is given. The source made the active and inactive calls. Unless noted, calls come from the whole dose curve; as a rule, active = well fitted curve in the direction sought with a large enough effect; inconclusive = small, poorly fitted or top-dose-only effect, or another doubt; inactive = no such curve, though single readings can be large; an effect the other way counts as inactive or inconclusive.
# How the values were obtained:
# [1] = target: ATPase family AAA domain-containing protein 5 (Homo sapiens) (UniProt Q96QE3); test: Validation screen for small molecules that inhibit ELG1-dependent DNA repair in human embryonic kidney (HEK293T) cells expressing luciferase-tagged ELG1 (AID 493107);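 note: cells co-treated with the DNA-damaging agent 5-fluorouridine alongside compound; series mostly up to about 46 µM; inhibitors lower the ELG1-luciferase luminescence signal; nearly all actives have a fitted effect of over 70% in size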
# Summary of the method: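 Compounds reducing 5-fluorouridine-driven ELG1-luciferase signal in HEK293T cells were scored; exposure lasted 16 hr at 37 °C with luminescence detected via ONE-Glo.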
# [2] = target: Thyrotropin-releasing hormone receptor (Homo sapiens) (UniProt P34981); test: qHTS for Small Molecule Agonists and Allosteric Enhancers of Human TRH Receptor: Validation Screen for Agonists (AID 493127;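 active = calcium activation more than 3 SD above the typical response in the agonist read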;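 note: intracellular calcium rise by fluo-8 fluorescence before TRH EC20 addition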); details: TRH receptor agonist cell assay; at 2 µM; stronger effect = higher value
# Summary of the method: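 Kinetic fluorescence assay of agonist-induced calcium release: overnight-plated TRHR cells, room-temperature fluo-8 loading, baseline then compound addition with per-second reads.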
# [3] = target: Galactokinase (Homo sapiens) (UniProt P51570); test: qHTS Validation Assay for Inhibitors of Human Galactokinase (GALK) (AID 493189)
# Summary of the method: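 Compounds were pin-transferred into ATP buffer, then GALK-galactose mix was added (final 5 nM enzyme, 100 uM galactose, 35 uM ATP). After 1 h at room temperature, remaining ATP was measured luminescently.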
# [4] = Validation screen for small molecules that induce DNA re-replication in SW480 colon adenocarcinoma cells (AID 504364)
# Summary of the method: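 Hoechst-stained SW480 nuclei, imaged at 405 nm excitation after 48 hr compound exposure, were counted for elevated DNA content as the re-replication signal.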
# [5] = target: Peptidyl-prolyl cis-trans isomerase NIMA-interacting 1 (Homo sapiens) (UniProt Q13526); test: qHTS Validation Assay to Find Inhibitors of Pin1 (AID 504536; active = well fitted inhibition curve with a large enough effect in the polarisation, with a control signal flat, not every such curve was filed as active; the % refers to the polarisation)
# Summary of the method: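 Fluorescence polarization competition: compounds (titration) displace HiFluor-488-labeled Pin1-1b peptide from Pin1 (0.3 uM final) in pH 7.5 HEPES buffer with DTT, 10 min at room temperature; %Activity normalized to no-enzyme wells, curves fitted.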
# [6] = target: Phosphoglycerate kinase, glycosomal (Trypanosoma brucei brucei) (UniProt P07378); test: qHTS Validation Assay to Find Inhibitors of Phosphoglycerate Kinase (AID 504547)
# Summary of the method: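 Luminescence end-point (Kinase-Glo Plus, 10 min) after a 60 min room-temperature coupled reaction. GAPDH at 100nM final supplies 1,3-BPG to PGK. Buffer: 100mM TEA pH 7.6, 5mM MgCl2, 0.01% Tween-20. Wells lacking PGK served as controls.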
# [7] = target: phosphoglycerate mutase (Leishmania major) (UniProt Q4Q090); test: qHTS Validation Assay to Find Inhibitors of Phosphoglycerate Mutase (AID 504548);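 note: end-point luminescence from Kinase-GloPlus after the PGAM reaction; series mostly up to about 58 µM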
# Summary of the method: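 L. major PGAM (1.25nM final) was added to substrate buffer and pinned compound, incubated 45 minutes at room temperature, then Kinase-GloPlus added; luminescence read after 10 minutes. Buffer: 100 mM TEA pH 7.6, 5 mM MgCl2, 0.01% Tween-20.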
# [8] = Nrf2 qHTS screen for inhibitors: Validation (AID 493153; active = well fitted inhibition curve with a large enough effect in the main read-out, with a control signal flat, not every such curve was filed as active); details: Potency: luciferase luminescence; viability change: measured here: cytotoxicity max response
# Summary of the method: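 In this counterscreened reporter format, each well gives two signals: CellTiter-Fluor fluorescence for cytotoxicity and ARE-luciferase luminescence for Nrf2 function. A549 ARE_Fluc cells in 5% FBS OPTI-MEM were exposed to compound titrations for 18-24 h.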
# [9] = qHTS for Inhibitors of Cell Surface uPA Generation: Validation Assay (AID 493164);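 note: RAW 264.7 macrophage cells exposed to compound for 18 h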
# Summary of the method: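 Compounds are titrated over seven points (2.45 nM–38.3 uM final) onto pre-plated RAW 264.7 cells and incubated for 18 h. Retained intracellular ATP, measured with ATP-Lite, indicates blocked lethal factor entry.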
# [10] = target: Ubiquitin carboxyl-terminal hydrolase 1 (Homo sapiens) (UniProt O94782); test: Inhibitors of USP1/UAF1: Pilot qHTS (AID 504865); note: nearly all actives have a fitted effect of over 35% in size; note: potency is the fitted concentration of half-maximal effect
# Summary of the method: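 Kinetic fluorescence assay: 1nM USP1/UAF1, 15 min compound preincubation, then 150nM Ub-Rho; 480/540 nm.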
# phosphoglycerate mutase (Leishmania major), sequence (Q4Q090 1-553): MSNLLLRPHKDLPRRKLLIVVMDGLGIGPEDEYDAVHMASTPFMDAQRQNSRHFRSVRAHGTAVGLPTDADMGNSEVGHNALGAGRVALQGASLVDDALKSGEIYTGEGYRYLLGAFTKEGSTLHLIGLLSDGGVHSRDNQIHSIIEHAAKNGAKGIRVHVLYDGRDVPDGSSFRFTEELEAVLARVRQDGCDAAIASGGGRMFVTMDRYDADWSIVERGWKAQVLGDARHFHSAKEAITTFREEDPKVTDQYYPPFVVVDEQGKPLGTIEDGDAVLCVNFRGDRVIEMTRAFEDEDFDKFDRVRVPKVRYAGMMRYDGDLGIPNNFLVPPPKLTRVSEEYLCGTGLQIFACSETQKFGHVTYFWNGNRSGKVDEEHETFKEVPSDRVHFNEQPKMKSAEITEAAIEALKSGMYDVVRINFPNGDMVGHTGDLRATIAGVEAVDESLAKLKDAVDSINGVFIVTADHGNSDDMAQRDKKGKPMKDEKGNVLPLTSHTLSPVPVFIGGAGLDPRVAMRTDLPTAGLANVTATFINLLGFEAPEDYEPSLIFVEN
# Phosphoglycerate kinase, glycosomal (Trypanosoma brucei brucei), sequence (P07378 whole entry, looked up): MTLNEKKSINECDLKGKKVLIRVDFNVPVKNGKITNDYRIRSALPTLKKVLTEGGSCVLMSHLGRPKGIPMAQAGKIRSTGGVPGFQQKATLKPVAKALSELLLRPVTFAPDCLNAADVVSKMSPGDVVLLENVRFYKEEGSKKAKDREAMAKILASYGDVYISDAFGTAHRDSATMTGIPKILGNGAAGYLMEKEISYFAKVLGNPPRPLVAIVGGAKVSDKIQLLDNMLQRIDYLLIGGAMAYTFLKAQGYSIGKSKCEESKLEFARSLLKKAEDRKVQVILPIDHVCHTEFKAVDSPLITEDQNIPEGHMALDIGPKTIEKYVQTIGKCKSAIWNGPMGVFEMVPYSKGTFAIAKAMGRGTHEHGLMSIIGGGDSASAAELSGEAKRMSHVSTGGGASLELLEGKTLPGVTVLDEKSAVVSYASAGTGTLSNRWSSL
# Galactokinase (Homo sapiens), sequence (P51570 whole entry, looked up): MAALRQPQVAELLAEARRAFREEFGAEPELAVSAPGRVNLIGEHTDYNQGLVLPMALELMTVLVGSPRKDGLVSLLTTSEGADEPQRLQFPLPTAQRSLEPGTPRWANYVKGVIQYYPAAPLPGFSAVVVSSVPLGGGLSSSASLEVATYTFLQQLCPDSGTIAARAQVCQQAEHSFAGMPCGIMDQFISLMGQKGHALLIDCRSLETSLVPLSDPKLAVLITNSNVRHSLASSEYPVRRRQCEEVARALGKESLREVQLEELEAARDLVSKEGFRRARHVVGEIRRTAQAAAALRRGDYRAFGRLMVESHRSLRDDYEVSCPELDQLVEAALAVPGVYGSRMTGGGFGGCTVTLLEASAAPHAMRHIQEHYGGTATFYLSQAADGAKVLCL
# Thyrotropin-releasing hormone receptor (Homo sapiens), sequence (P34981 whole entry, looked up): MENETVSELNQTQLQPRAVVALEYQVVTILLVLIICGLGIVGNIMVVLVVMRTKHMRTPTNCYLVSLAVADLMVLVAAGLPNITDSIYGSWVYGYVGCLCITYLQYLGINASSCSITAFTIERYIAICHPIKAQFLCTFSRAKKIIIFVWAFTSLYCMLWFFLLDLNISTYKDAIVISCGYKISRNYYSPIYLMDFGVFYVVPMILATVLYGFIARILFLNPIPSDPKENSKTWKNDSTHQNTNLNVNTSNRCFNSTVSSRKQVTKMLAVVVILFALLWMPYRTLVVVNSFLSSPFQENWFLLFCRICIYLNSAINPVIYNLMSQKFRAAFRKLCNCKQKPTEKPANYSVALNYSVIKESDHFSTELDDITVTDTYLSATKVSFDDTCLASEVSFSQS
# ATPase family AAA domain-containing protein 5 (Homo sapiens), sequence (Q96QE3 whole entry, looked up, the tested form may be a part): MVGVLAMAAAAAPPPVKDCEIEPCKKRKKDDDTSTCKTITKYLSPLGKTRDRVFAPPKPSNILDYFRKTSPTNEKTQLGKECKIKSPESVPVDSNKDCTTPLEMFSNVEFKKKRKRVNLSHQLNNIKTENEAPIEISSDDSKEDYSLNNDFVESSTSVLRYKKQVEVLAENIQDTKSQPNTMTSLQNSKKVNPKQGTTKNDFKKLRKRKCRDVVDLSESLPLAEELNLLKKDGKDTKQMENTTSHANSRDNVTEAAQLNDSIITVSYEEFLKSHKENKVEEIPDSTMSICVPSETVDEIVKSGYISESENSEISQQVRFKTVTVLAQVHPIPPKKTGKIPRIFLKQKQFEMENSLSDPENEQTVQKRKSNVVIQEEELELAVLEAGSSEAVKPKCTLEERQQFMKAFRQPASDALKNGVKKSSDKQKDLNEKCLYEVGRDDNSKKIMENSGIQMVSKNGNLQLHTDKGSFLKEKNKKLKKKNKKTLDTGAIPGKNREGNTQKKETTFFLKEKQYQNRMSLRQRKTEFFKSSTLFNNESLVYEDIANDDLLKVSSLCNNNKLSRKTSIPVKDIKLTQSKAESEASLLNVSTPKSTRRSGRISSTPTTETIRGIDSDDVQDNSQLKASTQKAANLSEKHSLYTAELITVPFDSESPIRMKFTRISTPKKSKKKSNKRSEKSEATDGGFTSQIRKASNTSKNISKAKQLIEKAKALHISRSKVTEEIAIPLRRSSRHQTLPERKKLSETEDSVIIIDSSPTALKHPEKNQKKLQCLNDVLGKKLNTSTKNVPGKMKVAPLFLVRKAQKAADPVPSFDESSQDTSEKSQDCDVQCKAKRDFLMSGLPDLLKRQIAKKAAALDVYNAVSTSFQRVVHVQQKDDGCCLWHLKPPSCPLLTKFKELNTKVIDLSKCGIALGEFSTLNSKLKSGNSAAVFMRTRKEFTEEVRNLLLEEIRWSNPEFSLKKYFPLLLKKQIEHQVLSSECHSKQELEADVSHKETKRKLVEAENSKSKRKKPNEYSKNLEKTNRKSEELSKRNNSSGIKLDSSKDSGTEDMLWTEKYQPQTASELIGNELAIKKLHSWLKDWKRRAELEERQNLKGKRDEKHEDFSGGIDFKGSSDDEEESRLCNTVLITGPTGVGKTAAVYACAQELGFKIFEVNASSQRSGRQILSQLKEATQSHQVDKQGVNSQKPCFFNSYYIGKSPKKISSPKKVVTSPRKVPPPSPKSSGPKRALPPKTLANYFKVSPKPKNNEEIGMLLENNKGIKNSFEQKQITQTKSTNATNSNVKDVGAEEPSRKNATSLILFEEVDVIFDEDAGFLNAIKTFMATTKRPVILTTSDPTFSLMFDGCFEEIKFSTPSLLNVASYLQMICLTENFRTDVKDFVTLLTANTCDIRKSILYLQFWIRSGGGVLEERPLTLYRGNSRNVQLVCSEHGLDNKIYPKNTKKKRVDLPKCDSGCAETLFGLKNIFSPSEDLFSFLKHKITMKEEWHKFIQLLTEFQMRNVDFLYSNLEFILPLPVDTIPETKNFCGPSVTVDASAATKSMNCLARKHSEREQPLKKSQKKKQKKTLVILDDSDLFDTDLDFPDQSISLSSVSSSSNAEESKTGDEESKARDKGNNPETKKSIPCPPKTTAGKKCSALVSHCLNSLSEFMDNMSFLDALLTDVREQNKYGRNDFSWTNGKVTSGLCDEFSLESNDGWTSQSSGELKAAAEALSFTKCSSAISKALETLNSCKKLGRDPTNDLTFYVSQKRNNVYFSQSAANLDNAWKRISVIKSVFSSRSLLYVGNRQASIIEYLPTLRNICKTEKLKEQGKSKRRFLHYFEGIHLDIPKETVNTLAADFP
# Ubiquitin carboxyl-terminal hydrolase 1 (Homo sapiens), sequence (O94782 whole entry, looked up): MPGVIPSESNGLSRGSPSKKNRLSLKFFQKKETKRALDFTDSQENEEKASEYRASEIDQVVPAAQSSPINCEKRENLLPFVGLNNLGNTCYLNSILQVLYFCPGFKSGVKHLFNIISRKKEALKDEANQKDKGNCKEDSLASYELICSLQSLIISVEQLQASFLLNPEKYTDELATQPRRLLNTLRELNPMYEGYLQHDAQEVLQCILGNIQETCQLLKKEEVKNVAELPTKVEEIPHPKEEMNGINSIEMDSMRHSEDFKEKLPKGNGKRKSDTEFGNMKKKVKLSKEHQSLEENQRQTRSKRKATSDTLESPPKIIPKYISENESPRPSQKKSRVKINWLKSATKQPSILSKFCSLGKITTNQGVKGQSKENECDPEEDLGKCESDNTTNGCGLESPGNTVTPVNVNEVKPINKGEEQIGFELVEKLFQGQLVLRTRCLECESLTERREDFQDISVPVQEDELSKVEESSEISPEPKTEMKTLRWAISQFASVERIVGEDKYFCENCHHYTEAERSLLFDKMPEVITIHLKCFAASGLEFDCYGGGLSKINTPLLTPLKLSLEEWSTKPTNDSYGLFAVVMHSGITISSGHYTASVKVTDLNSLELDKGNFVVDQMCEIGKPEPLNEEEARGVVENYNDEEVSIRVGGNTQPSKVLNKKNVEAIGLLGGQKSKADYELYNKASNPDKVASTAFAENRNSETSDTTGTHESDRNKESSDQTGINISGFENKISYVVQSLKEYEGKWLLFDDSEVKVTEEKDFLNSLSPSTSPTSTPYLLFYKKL
# Peptidyl-prolyl cis-trans isomerase NIMA-interacting 1 (Homo sapiens), sequence (Q13526 whole entry, looked up): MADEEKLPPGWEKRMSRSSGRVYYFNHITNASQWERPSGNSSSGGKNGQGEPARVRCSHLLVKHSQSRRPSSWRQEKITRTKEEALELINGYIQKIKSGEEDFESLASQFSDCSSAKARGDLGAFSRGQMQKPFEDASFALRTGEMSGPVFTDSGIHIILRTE
SMILES,Potency [1],activation [2],outcome [3],outcome [4],outcome [5],outcome [6],outcome [7],Potency [8],viability change [8],outcome [9],Potency [10]
CC(C)C[C@H](NC(=O)[C@@H](O)[C@H](N)Cc1ccccc1)C(=O)O,inactive,0.938% (inactive),inactive,inactive,inactive,inactive,inactive,,,,
CC(C[N+](C)(C)C)OC(N)=O (centres undefined),inactive,0.562% (inactive),inactive,inactive,inactive,inactive,inactive,inactive,-0.659%,inactive,inactive
CCC(C)N(C)C(=O)c1cc2ccccc2c(-c2ccccc2Cl)n1 (centres undefined),inactive,-6.5% (inactive),inactive,inactive,inactive,inactive,inactive,inactive,-9.44%,inactive,
Cc1cn[nH]c1,inactive,,inactive,inactive,inactive,inactive,inactive,inactive,9.47%,inactive,
CCN(CC)CCCC(C)Nc1ccnc2cc(Cl)ccc12 (centres undefined),inactive,0.875% (inactive),,inactive,inactive,inactive,inactive,inactive,-17.9%,inactive,
Nc1ccc(S(=O)(=O)Nc2ccnn2-c2ccccc2)cc1,inactive,1.12% (inactive),inactive,inactive,inactive,inactive,inactive,inactive,-5.45%,inactive,
CC(C)(Sc1ccc(CCN(CCCCC2CCCCC2)C(=O)NC2CCCCC2)cc1)C(=O)O,inactive,1.5% (inactive),inactive,inactive,,inactive,inactive,,,inactive,44.7 µM (active)
N=c1nc(N2CCCCC2)cc(N)n1O,inactive,0% (inactive),inactive,inactive,inactive,inactive,inactive,inactive,-11.3%,inactive,inactive
O=C1CCc2cc(OCCCCc3nnnn3C3CCCCC3)ccc2N1,inactive,3.38% (inactive),inactive,inactive,inactive,inactive,inactive,,,inactive,
CC(C)(C)NCC(O)c1ccc(O)c(CO)c1 (centres undefined),inactive,0.188% (inactive) and 0.75% (inactive),inactive,inactive,inactive,inactive,inactive,inactive,-3.99% and 2.04%,inactive,
Cc1cnc(NC(=O)C2=C(O)c3ccccc3S(=O)(=O)N2C)s1,inactive,0.812% (inactive),inactive,inactive,inactive,inactive,inactive,inactive,-10.1%,inactive,
Cc1ccccc1C(OCCN(C)C)c1ccccc1 (centres undefined),inactive,0.625% (inactive),inactive,inactive,inactive,inactive,inactive,inactive,7.3%,inactive,inactive
